The source of these data is PMC5913336, “True equilibrium measurement of transcription factor-DNA binding affinities using automated polarization microscopy”.

The assay addresses T1, Ems (Drosophila melanogaster, UniProt P18488 373-462).
T1 sequence: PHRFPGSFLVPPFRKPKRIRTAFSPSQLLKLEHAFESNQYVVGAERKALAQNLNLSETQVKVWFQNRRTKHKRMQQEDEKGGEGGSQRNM
As to the kind of experiment: FP; 33 mM phosphate pH 7.0, 90 mM NaCl, 0.01% Tween 20, 0.1 mM DTT, 0.5% agarose; room temperature. Conditions: tags: N-GST (pGEX-6P-1, kept); dsDNA, one strand shown.
Consider CACGTATTTAGCTCA, for which the binding signal is 11.1 Kd / Kd of best base at the position. On the same count and under the same terms, for GACGTAATTAGCTCA the value was 1.01 Kd / Kd of best base at the position; for CACGTAATTAGCACA, 5.4 Kd / Kd of best base at the position.

Take CACGTAATTAGCCCA: the binding signal is 4.42 Kd / Kd of best base at the position. The same measure, in the same setting: the value for CACGTAAGTAGCTCA was 63.6 Kd / Kd of best base at the position. Still for that read-out and setting: for CACGTAATTCGCTCA the value was 43.1 Kd / Kd of best base at the position; for CACGTAATTAGCTCG, 2.39 Kd / Kd of best base at the position. Still for that read-out and setting: the value for CACGTAGTTAGCTCA was 74.7 Kd / Kd of best base at the position. In the case of CACGTAATTATCTCA, the binding signal was 1.9 Kd / Kd of best base at the position. In the case of CAGGTAATTAGCTCA, the binding signal was 1.11 Kd / Kd of best base at the position.

Regarding AACGTAATTAGCTCA, the binding signal is 1.04 Kd / Kd of best base at the position.

Regarding CAAGTAATTAGCTCA, the binding signal is 1.41 Kd / Kd of best base at the position. On the same count and under the same terms, for CACCTAATTAGCTCA the value was 1.08 Kd / Kd of best base at the position; for CACGTAATTAGCTGA, 4.73 Kd / Kd of best base at the position. Turning to CACGGAATTAGCTCA, the binding signal is 38.4 Kd / Kd of best base at the position. Turning to CACGTTATTAGCTCA, the binding signal was 26.4 Kd / Kd of best base at the position.

On to CACGTAATTAGATCA, for which the binding signal was 2.14 Kd / Kd of best base at the position.

Consider CACGTAATGAGCTCA, for which the binding signal is 6.94 Kd / Kd of best base at the position. Still for that read-out and setting: the value for CACGTAATTTGCTCA was 10.5 Kd / Kd of best base at the position; that for CACGTAAATAGCTCA was 54.5 Kd / Kd of best base at the position; that for CACGTAACTAGCTCA was 72.2 Kd / Kd of best base at the position. On the same count and under the same terms, the value for CTCGTAATTAGCTCA was 1.19 Kd / Kd of best base at the position; that for CACTTAATTAGCTCA was 2.71 Kd / Kd of best base at the position; that for TACGTAATTAGCTCA was 1.04 Kd / Kd of best base at the position. Same read-out and setting: the value for CACGTAATAAGCTCA was 35.3 Kd / Kd of best base at the position; that for CATGTAATTAGCTCA was 1.24 Kd / Kd of best base at the position; that for CACGTAATTACCTCA was 1.46 Kd / Kd of best base at the position. Take CACGTAATTAGCTCC: the binding signal was 3.56 Kd / Kd of best base at the position.

As to CACGTAATTAGTTCA, the binding signal was 3.85 Kd / Kd of best base at the position. On the same count and under the same terms, the value for CACGTAATTAGCTAA was 3.58 Kd / Kd of best base at the position; that for CCCGTAATTAGCTCA was 1.04 Kd / Kd of best base at the position. Turning to CACGTAATTGGCTCA, the binding signal was 8.18 Kd / Kd of best base at the position.

Regarding CACGTAATTAGCTCA, the Kd (commonly the equilibrium constant for the complex coming apart) was ~1.7 nM. For the sequence CACATAATTAGCTCA, the binding signal is 1.34 Kd / Kd of best base at the position. On the same count and under the same terms, for CACGTAATTAGCGCA the value was 6.39 Kd / Kd of best base at the position. As to CACGCAATTAGCTCA, the binding signal was 2.2 Kd / Kd of best base at the position.

Regarding CACGAAATTAGCTCA, the binding signal was 16.8 Kd / Kd of best base at the position.

Regarding CACGTAATTAGGTCA, the binding signal is 7.3 Kd / Kd of best base at the position.

For the sequence CACGTGATTAGCTCA, the binding signal was 30.7 Kd / Kd of best base at the position.

For CGCGTAATTAGCTCA, the binding signal was 1.07 Kd / Kd of best base at the position.
